LASV entry inh: Lassa virus entry inhibition. 300,000 tested, 1.2% active. Lassa virus pseudotype entry inhibition, cell reporter. Potency, µM (top dose mostly 37.9 µM), actives largely listed as inhibitors; calls by dose curve; tested in HEK293 cells; also: nearly all actives have a fitted effect of over 50% in size
HCV inh: inhibitors of hepatitis C virus infection | 340,000 tested, 3.4% active | Potency, µM (highest dose often 41.8 µM), usual class: inhibitors | AID 651820 | Huh7.5.1 HCVcc-Cre infection, luciferase reporter, 44 h; active = well fitted inhibition curve with a large enough effect; inconclusive = small, poorly fitted or top-dose-only effect, or another doubt; inactive = no such curve, though single readings can be large or run the other way
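Seed cells (1,000/well) for 4 h; treat with compound and infect with HCVcc-Cre, moi about 0.5. Incubate 44 h, then detect luciferase activity.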
VACV mCherry inh: inhibitors of vaccinia virus infection (mCherry reporter signal); Vaccinia virus mCherry reporter infection, fluorescence; 310,000 tested, 0.63% active; Potency, µM (titrated, usually from 36.5 µM), usual class: inhibitors; calls by dose curve; tested in A549 cells; also: nearly all actives have a fitted effect of over 35% in size
Marburg entry inh: blocks Marburg virus binding to or entry into cells; Marburg virus pseudotyped entry inhibition, cell reporter; Potency, µM (series often up to 37.8 µM), usual class: inhibitors; 300,000 tested, 1.8% active; AID 540276; calls by dose curve; tested in HEK293 cells
Vaccinia Venus: vaccinia inhibition (Venus reporter); Vaccinia virus Venus reporter expression, fluorescence; Potency, µM (top dose mostly 36.5 µM), actives largely listed as inhibitors; 330,000 tested, 0.46% active; AID 720580; calls by dose curve; tested in A549 cells; also: nearly all actives have a fitted effect of over 30% in size
Each line names hits and unclear results; the compound was inactive in the other large screens. Rows were chosen to be rich in hits. Some 4.6% of all compounds tested hit in one or more screens of this group.

Nc1nonc1C(=O)NCCNCc1cccc(Cl)c1Cl	none (no result: HCV inh)
C=CCNC(=O)c1onc(CSc2cc(C)cc(C)c2)c1C(=O)NCC=C	HCV inh inconclusive, VACV mCherry inh 3.16µM (no result: LASV entry inh, Marburg entry inh, Vaccinia Venus)
O=C(Nc1ccn(Cc2ccccc2F)n1)c1ccc(COc2cccc(Br)c2)cc1	LASV entry inh inconclusive, HCV inh inconclusive, Marburg entry inh 8.91µM, Vaccinia Venus inconclusive
CC(C)=CCc1c([C@@H]2CCc3ccc(O)cc3O2)cc2c(c1O)OC(C)(C)C=C2	HCV inh 14µM (no result: LASV entry inh, Marburg entry inh)
Nc1nc(Cl)cc(N2CCCC2)n1	none (no result: LASV entry inh)
CCOC(=O)c1cc(-c2ccccc2)n(CCCC(=O)Nc2ccccc2C)c1C	LASV entry inh inconclusive (no result: HCV inh, Marburg entry inh)
CCOC(=O)c1ccc(N2C(=O)c3n[nH]c(-c4cccs4)c3C2c2ccc(OCC)cc2)cc1 (configuration not stated)	LASV entry inh inconclusive, VACV mCherry inh inconclusive, Marburg entry inh 13µM, Vaccinia Venus inconclusive (no result: HCV inh)
C#CCOCCOCCOCCNc1nc(N2CCN(C(=O)CCCCCCCCCCNC(=O)[C@H](CCCCN)n3cc(CCCC(=O)O)nn3)CC2)nc(N2CCN(C(=O)CCCCCCCCCCNC(=O)[C@H](CCCN=C(N)N)n3cc(C[C@@H](C)CC)nn3)CC2)n1	HCV inh inconclusive, VACV mCherry inh inconclusive, Vaccinia Venus 11.2µM (no result: LASV entry inh, Marburg entry inh)
CCCOc1ccc(/C=N/NC(=S)Nc2ccccc2[N+](=O)[O-])c(O)c1	LASV entry inh 8.2µM, HCV inh inconclusive, VACV mCherry inh 2.82µM, Marburg entry inh inconclusive, Vaccinia Venus inconclusive
CCOC(=O)c1ccc(N2C(=O)c3n[nH]c(-c4ccco4)c3C2c2ccc(O)c(OCC)c2)cc1 (configuration not stated)	LASV entry inh inconclusive, Marburg entry inh 7.9µM (no result: HCV inh)
Cc1ccc(C)c(NC(=O)/C(C#N)=C/c2ccc(C(C)C)cc2)c1	none (no result: HCV inh)
Cc1ccc2nc(NC(=O)C3CCN(S(=O)(=O)c4cccc5nsnc45)CC3)sc2c1	LASV entry inh inconclusive, HCV inh inconclusive, Marburg entry inh inconclusive
O=C(N/N=C/c1ccc2cccc(OCc3ccccc3)c2n1)c1ccc(Br)cc1	LASV entry inh inconclusive, HCV inh inconclusive, Marburg entry inh 16µM, Vaccinia Venus inconclusive
COc1ccc2ccccc2c1CN1CCCC(n2cc(C(=O)N3CCCC3)nn2)C1 (configuration not stated)	none (no result: LASV entry inh, HCV inh, Marburg entry inh)
Cc1ccc(SC[C@H](Cc2ccccc2)N2CC[C@@H](C(C)(C)C)CCC2=O)cc1	none (no result: LASV entry inh, HCV inh, Marburg entry inh)
COc1ccc(OC)c(/C=N/NC(=O)c2cc3c(OC)cc(OC)cc3[nH]2)c1	LASV entry inh inconclusive, HCV inh 25.1µM, VACV mCherry inh inconclusive, Marburg entry inh inconclusive, Vaccinia Venus inconclusive
O=C(N/N=C/c1cccc(OCc2ccccc2)c1)c1ccc(Br)cc1	HCV inh inconclusive
COc1ccc(NC(=O)CSC2=Nc3ccccc3C3=NC(CCC(=O)NCCc4ccccc4)C(=O)N23)c(OC)c1 (configuration not stated)	none (no result: HCV inh, Marburg entry inh)
O=C1c2c(O)cc(O)cc2O[C@H](c2ccc(O)cc2)[C@H]1O	none (no result: LASV entry inh, Marburg entry inh)
CCCCNS(=O)(=O)c1ccc(NC(=O)C(Sc2ccccc2)c2ccccc2)cc1 (configuration not stated)	LASV entry inh 9.2µM, HCV inh inconclusive, VACV mCherry inh inconclusive, Marburg entry inh inconclusive, Vaccinia Venus 10µM
O=C(COc1ccc(Br)cc1CO)Nc1ccccc1F	HCV inh 25.1µM, Marburg entry inh inconclusive (no result: VACV mCherry inh)
Cc1ccccc1C(=O)N1CCN(c2ccc([N+](=O)[O-])c(NCc3cccnc3)c2)CC1	HCV inh inconclusive, Marburg entry inh inconclusive
Brc1cccc(-c2nnc(SCc3nc4ccccc4[nH]3)o2)c1	VACV mCherry inh 10µM, Vaccinia Venus inconclusive
COc1cc(N(C)C)c(OC)cc1C=O	none (no result: LASV entry inh, HCV inh, Marburg entry inh)
Oc1c(CN2CCN(c3ccccn3)CC2)cc(Cl)c2cccnc12	LASV entry inh 13µM, HCV inh 5µM, Marburg entry inh 7.1µM, Vaccinia Venus 11µM (no result: VACV mCherry inh)
COc1cccc(-c2nn(C)c3sc(C(=O)NCc4cc(OC)ccc4OC)cc23)c1	none (no result: HCV inh)
CC(=O)c1cccc(NC(=O)CCCN2C(=O)COc3ccc(C)cc32)c1	none (no result: HCV inh)
COC(=O)c1ccccc1NC(=O)CN(c1ccc(Cl)cc1)S(=O)(=O)c1ccc(OC)cc1	none (no result: HCV inh)
CN(C)c1ccc(/C=C(\C#N)c2ccccc2)cc1	HCV inh inconclusive (no result: LASV entry inh, Marburg entry inh)
CCOC(=O)c1c(C)oc2c1c(C(c1cccnc1)N1CCN(C)CC1)c(O)c1ccccc12 (configuration not stated)	HCV inh 11µM (no result: LASV entry inh, VACV mCherry inh, Vaccinia Venus)
S=c1[nH]nc(C2CC2c2ccc(Cl)cc2)n1-c1ccc(Cl)cc1 (configuration not stated)	LASV entry inh 15.8µM, Vaccinia Venus inconclusive
O=S(=O)(NCc1cn2ccsc2n1)c1ccc(Oc2ccccc2)cc1	HCV inh 7.94µM, Marburg entry inh inconclusive, Vaccinia Venus inconclusive (no result: VACV mCherry inh)
CN(C)c1ccc(-c2nc(NC3CCNCC3)c3ccccc3n2)cc1	VACV mCherry inh 11.2µM, Vaccinia Venus 11.2µM (no result: LASV entry inh, HCV inh, Marburg entry inh)
CCOc1ccccc1C(=O)Nc1ccc(-n2nncc2-c2ccccc2)cc1	none (no result: HCV inh, Marburg entry inh)
CCCCCCSc1nsc(NC(=O)CC(C)C)n1	Marburg entry inh inconclusive
O=S(=O)(c1ccc(SCCOc2ccc(Br)cc2)nc1)N1CCCC1	HCV inh 5.6µM, Marburg entry inh inconclusive
CCOCCc1nn2c(=O)cc(COC(=O)c3ccccc3NC(=O)c3ccccc3F)nc2s1	none (no result: HCV inh, Marburg entry inh)
CN1CCN(c2ccc(S(=O)(=O)N3CCCCC3)cc2NC(=O)/C=C/c2ccc(Cl)c([N+](=O)[O-])c2)CC1	LASV entry inh 12.6µM, HCV inh inconclusive, Marburg entry inh inconclusive
CCOc1ccccc1CNC(=O)c1cnc2sc(N3CCC(C)CC3)nn2c1=O	none (no result: HCV inh, Marburg entry inh)
Cc1cc(C)n(-c2nc3c(c(=O)[nH]c(=O)n3C)n2Cc2ccccc2)n1	HCV inh 2µM
COc1cccc(OCCn2cc(/C=N/NC(=O)c3ccncc3)c3ccccc32)c1	Marburg entry inh inconclusive
CC(C)CCn1c(N2CCN(Cc3ccccc3)CC2)nc2c1c(=O)[nH]c(=O)n2C	none (no result: LASV entry inh, VACV mCherry inh, Vaccinia Venus)
CC(C)CN(C(=O)COC(=O)Cc1ccc(Cl)cc1)c1c(N)n(Cc2ccccc2)c(=O)[nH]c1=O	LASV entry inh inconclusive, HCV inh inconclusive
Cc1ccnc(NC(=O)c2cccc(S(=O)(=O)N3CCCC3)c2)c1	none (no result: LASV entry inh, VACV mCherry inh, Marburg entry inh, Vaccinia Venus)
CN(Cc1ccccc1)CC(O)COc1ccc(CNCCc2ccncc2)cc1 (configuration not stated)	HCV inh 12.6µM, VACV mCherry inh inconclusive (no result: LASV entry inh, Marburg entry inh)
CCOc1cc(C2c3c(n[nH]c3C)C(=O)N2c2ccc(Br)cc2)ccc1O (configuration not stated)	HCV inh 25µM
Cc1ccccc1CN1CCc2nnc(C(C)NC(=O)C3CCN(C)CC3)n2CC1 (configuration not stated)	none (no result: LASV entry inh, HCV inh, Marburg entry inh)
Cc1cccc(Cn2c(CN3CCN(Cc4ccccc4)CC3)nc3c2c(=O)[nH]c(=O)n3C)c1	HCV inh 10µM (no result: LASV entry inh, Marburg entry inh)
